IP6K1 inh: Primary qHTS assay for small molecule inhibitors of Inositol hexaphosphate kinase 1 (IP6K1) | hit rate 0.81% among 140,000 | AID 1645851, 2021 | IP6K1 kinase, ADP-Glo luminescence, 2 h; stronger effect = lower value | Inositol hexakisphosphate kinase 1 (Homo sapiens), Q92551 | activity change, % (series mostly up to about 58 µM); in the data active = activity change below about -25%; also: % is scaled to controls: 0 for no effect and ±100 for the full control effect
Target sequence (Q92551 whole entry, looked up): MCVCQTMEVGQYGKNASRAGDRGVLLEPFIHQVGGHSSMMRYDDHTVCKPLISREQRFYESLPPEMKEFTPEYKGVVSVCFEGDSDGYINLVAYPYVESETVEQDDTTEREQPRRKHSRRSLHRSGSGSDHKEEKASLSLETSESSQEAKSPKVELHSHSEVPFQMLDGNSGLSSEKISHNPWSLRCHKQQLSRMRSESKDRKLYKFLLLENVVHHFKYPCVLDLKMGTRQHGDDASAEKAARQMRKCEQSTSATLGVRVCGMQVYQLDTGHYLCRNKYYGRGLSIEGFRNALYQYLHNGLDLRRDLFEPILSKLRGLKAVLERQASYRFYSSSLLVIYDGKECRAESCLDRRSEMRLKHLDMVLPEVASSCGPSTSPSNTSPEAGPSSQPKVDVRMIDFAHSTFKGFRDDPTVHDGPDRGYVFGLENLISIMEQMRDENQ
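ADP-Glo luminescence measures ADP made by human IP6K1 during a 2 h RT reaction with ATP/IP6 (mix at 1.3 mM/130 uM); top library doses 57.5 and 19.1 uM final.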
KDM5B inhibitor: Primary screen for KDM5B Histone Demethylases FDH-coupled qHTS; hit rate 2.6% among 220,000; Potency, µM (highest dose often 57.7 µM), most hits filed as inhibitors; KDM5B demethylase, FDH-coupled NADH fluorescence (FDH is formaldehyde dehydrogenase); Lysine-specific demethylase 5B (Homo sapiens), Q9UGL1; also: potency is read from the fitted curve at half-maximal effect; 0% is about no effect; nearly all actives have a fitted effect of over 70% in size
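Compound dilutions met 200 nM (final) KDM5BΔAP for 10 min at room temperature before substrate addition. The substrate mix held 12.5 µM H3K4me3 with cofactors 25 µM α-ketoglutarate and 50 µM Fe²⁺. NADH signal gain over 30 min defined activity.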
HEK293 viab: GF-AFC viability counterscreen for inhibitors of alpha-synuclein gene (SNCA) expression; HEK-293-SNCA-luc viability, GF-AFC fluorescence, 24 h; Potency, µM (series often up to 57.1 µM), for the others: top-dose activity change, negative = cytotoxicity, hits mostly cytotoxic; hit rate 0.12% among 150,000; AID 1671193, 2021;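 also: potency is read from the fitted curve at half-maximal effect; 0% = DMSO-treated cells and -100% = medium-only wells without cells; nearly all actives have a fitted effect of over 30% in size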
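Cytotoxicity counterscreen: after 24 h compound treatment of genome-edited SNCA-luciferase HEK-293 cells, live-cell protease substrate GF-AFC read by fluorescence after 30 min; activity scaled between DMSO (0%) and medium-only (-100%), curves Hill-fitted.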
SNCA expr inh: Primary qHTS assay for inhibitors of alpha-synuclein gene (SNCA) expression; HEK-293 SNCA-luciferase knock-in, luminescence, 24 h; Potency, µM (highest dose often 57.2 µM), without a hit: top-dose activity change, negative = inhibition, hits mostly inhibitors; hit rate 0.17% among 140,000; AID 1671194, 2021;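 also: potency is read from the fitted curve at half-maximal effect; plate controls were DMSO cells for no effect and cell-free wells for full effect; nearly all actives have a fitted effect of over 45% in size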
IP6K1 conf: Confirmatory qHTS assay for small molecule inhibitors of Inositol hexaphosphate kinase 1 (IP6K1); shares compounds with IP6K1 inh; AID 1645852, 2021; recombinant IP6K1 kinase, ADP-Glo luminescence, 2 h; Potency, µM (series often up to 49 µM), for inactives: at the top dose activity change, negative = inhibition, most hits filed as inhibitors; hit rate 13% among 1,200; also: potency is read from the fitted curve at half-maximal effect; % is scaled to controls: 0 for no effect and ±100 for the full control effect; nearly all actives have a fitted effect of over 65% in size
* hit, by the source's call; [ ] = remark or other dose. A selection: hits, their analogues and other compounds. The true share with any hit is near 2.9%. Unless noted, calls follow the shape of the dose curve; as a rule, active = well fitted curve in the direction sought with a large enough effect; inconclusive = small, poorly fitted or top-dose-only effect, or another doubt; inactive = no such curve, though single readings can be large; an effect the other way counts as inactive or inconclusive.

CCOC(=O)c1ccc(NC(=O)CSc2nnc(CC)o2)cc1 was read as KDM5B inhibitor inactive.
For O=C(NCCN1CCCCC1)c1nnn2cc(-c3ccccc3)[nH]c(=O)c12 the results were IP6K1 inh -13.7, KDM5B inhibitor inactive, HEK293 viab -13.6% and SNCA expr inh -5.3%.
Screening CCN1CCC2(CCC1=O)CN(Cc1nc(CCOC)no1)CCN2C (centres undefined) returned IP6K1 inh -33.2*, KDM5B inhibitor inactive, HEK293 viab -1.4%, SNCA expr inh -29.1% and IP6K1 conf -5.5%.
Screening COc1ccc(C(=O)Nc2ccc(-c3cc4ccccc4oc3=O)c(C)c2)cc1Br returned IP6K1 inh -28.2*, KDM5B inhibitor inconclusive, HEK293 viab 7.0%, SNCA expr inh 38.4% and IP6K1 conf inconclusive.
`CCOC(=O)c1cnc2ccc(Cl)cc2c1Nc1ccc(N2CCOCC2)cc1` gave IP6K1 inh -25.4*, KDM5B inhibitor inactive, HEK293 viab -5.6%, SNCA expr inh -25.9% and IP6K1 conf -12.8%.
Nc1ccc(O)c([N+](=O)[O-])c1 was read as IP6K1 inh -28.0*, HEK293 viab 13.4%, SNCA expr inh 153.2% and IP6K1 conf 31.6µM*.
For COc1cccc(C(=O)NCCn2ccn3nc(-c4ccc(F)cc4)cc3c2=O)c1OC the results were IP6K1 inh -6.9, KDM5B inhibitor inactive, HEK293 viab inconclusive and SNCA expr inh -14.4%.
`Cc1ccc2c(c1)C(c1ccc(F)cc1)N(C(=O)c1ccc(OC(C)C)cc1)CC(=O)N2` (centres undefined) gave IP6K1 inh 6.7, KDM5B inhibitor inconclusive, HEK293 viab -17.8% and SNCA expr inh -45.5%.
For Cc1cnc(Nc2ccc(OCCN3CCCC3)cc2)nc1Nc1cccc(S(=O)(=O)NC(C)(C)C)c1 the results were IP6K1 inh -0.5, HEK293 viab inconclusive, SNCA expr inh 34.9% and IP6K1 conf 25.0%.
Cc1ccccc1CC(=O)NC(C)c1ccncc1 (centres undefined) was read as KDM5B inhibitor inactive.
`O=c1c2nc(-c3cccnc3)ccc2ncn1Cc1ccccc1` gave IP6K1 inh -4.3, KDM5B inhibitor inactive, HEK293 viab 3.4%[87.6 µM] and SNCA expr inh -0.9%[87.6 µM].
COc1ccccc1N1CCN(C(=O)CCn2nc(C)c(S(=O)(=O)N3CCCC3)c2C)CC1 was read as IP6K1 inh -2.7, KDM5B inhibitor inactive, HEK293 viab 9.7% and SNCA expr inh 6.1%.
`COc1ccc(C(=O)N[C@H]2C[C@H]3C(=O)Nc4ccccc4C(=O)N3C2)cc1` gave IP6K1 inh -6.2, KDM5B inhibitor inactive, HEK293 viab inconclusive and SNCA expr inh -7.4%[87.6 µM].
Screening Cc1onc(-c2ccccc2)c1C(=O)Nc1ccc(NC(=O)c2c(-c3ccccc3)noc2C)cc1 returned KDM5B inhibitor inactive.
CC(=O)NC1(C)CCN(Cc2ccc(-c3cccc(Cl)c3)cc2)C1 (centres undefined) was read as IP6K1 inh -1.2, KDM5B inhibitor inconclusive, HEK293 viab -11.3%[87.6 µM] and SNCA expr inh -3.9%[87.6 µM].
Screening CC(C)CN1C(=O)c2ccccc2C(C(=O)Nc2ccccn2)C12CCCC2 (centres undefined) returned IP6K1 inh 16.8, KDM5B inhibitor inactive, HEK293 viab -19.3% and SNCA expr inh -33.5%.
For CCOC(=O)c1cc2c(=O)n3ccccc3nc2n(Cc2ccco2)c1=NC(=O)c1cccc(F)c1 the results were IP6K1 inh -38.7*, KDM5B inhibitor inconclusive, HEK293 viab inconclusive, SNCA expr inh 10.2% and IP6K1 conf -3.6%.
For COc1ccc(CC(=O)N[C@@H]2CN(c3ccncn3)C[C@H]2CO)cc1 the results were IP6K1 inh 0.0, KDM5B inhibitor inactive, HEK293 viab 6.7% and SNCA expr inh -0.1%.
`Cc1ccc(CNC(=O)Cn2c(N3CCN(c4ccccc4)CC3)nc(C)cc2=O)cc1` gave IP6K1 inh 5.6, KDM5B inhibitor inactive, HEK293 viab 6.1% and SNCA expr inh inconclusive.
For COc1ccc2c(c1)C(CN1CCN(c3ccc4oc(C(=O)O)cc4c3Cl)CC1)=CC(C)(C)CO2 the results were IP6K1 inh -73.9* and IP6K1 conf -11.7%.
For CCOC(=O)N1CCc2c(sc3c2c(=O)n(Cc2ccccc2)c(=O)n3CC(=O)Nc2c(C)cccc2C)C1 the results were IP6K1 inh 7.2, KDM5B inhibitor inactive, HEK293 viab 3.7% and SNCA expr inh -9.6%.
`C=CCNC(=O)CSCc1coc(-c2ccc(OC)cc2)n1` gave KDM5B inhibitor inactive.
`O=C(OCCOc1ccccc1Cl)c1ccccc1C(=O)c1ccc(Cl)cc1` gave KDM5B inhibitor inactive.
Cc1cccc(Oc2nc3c(c(=O)n(C)c(=O)n3C)n2C)c1 was read as IP6K1 inh -27.3*, KDM5B inhibitor inactive[11.5 µM], HEK293 viab 7.8%, SNCA expr inh 10.9% and IP6K1 conf -17.9%.
For Cc1cccc(N2CCN(S(=O)(=O)c3csc(C(N)=O)c3)CC2)c1C the results were IP6K1 inh -42.3*, KDM5B inhibitor inactive, HEK293 viab -7.4%, SNCA expr inh -11.7% and IP6K1 conf 7.31µM*.
`COc1ccccc1CNC(=O)c1cc2cccc3c2n1CC(C)S3` (centres undefined) gave IP6K1 inh -32.8*, KDM5B inhibitor inconclusive, HEK293 viab -15.0%, SNCA expr inh inconclusive and IP6K1 conf -16.6%.
For CCc1ccc(NC(=O)CN(c2ccc(OC)cc2)S(=O)(=O)c2c(C)[nH]c(=O)[nH]c2=O)cc1 the results were IP6K1 inh -30.7*, KDM5B inhibitor inactive[11.5 µM], HEK293 viab 13.5%, SNCA expr inh -17.1% and IP6K1 conf -3.0%.
Screening Cc1ccc(-n2[nH]c(C)c(N=Nc3cccc(-c4cccc(C(=O)O)c4)c3O)c2=O)cc1C returned IP6K1 inh -91.3*, HEK293 viab -18.2%, SNCA expr inh -0.8% and IP6K1 conf inconclusive.
Screening CC(C)CCNS(=O)(=O)c1ccc(N2CCCCS2(=O)=O)cc1 returned IP6K1 inh -30.1*, KDM5B inhibitor inactive, HEK293 viab -1.9%, SNCA expr inh -15.9% and IP6K1 conf -15.9%.
`CCc1noc(-c2cccn3c(CNC(=O)Cc4ccccc4OC)nnc23)n1` gave IP6K1 inh 12.9, KDM5B inhibitor inconclusive, HEK293 viab 0.5% and SNCA expr inh 3.2%.
Screening COc1ccc(NC(=O)c2nnn(Cc3ccccc3C)c2N)c(OC)c1 returned IP6K1 inh -26.6*, KDM5B inhibitor inconclusive, HEK293 viab -16.3%, SNCA expr inh inconclusive and IP6K1 conf -10.8%.
`COc1cc(Nc2ncncc2-c2nc(-c3ccccc3)no2)c(OC)cc1Cl` gave IP6K1 inh -2.2, KDM5B inhibitor inactive, HEK293 viab 8.4% and SNCA expr inh 11.5%.
